In the library only some 7.6% were active in any assay of this set; here they are far more common.
SW480 rerep – A quantitative high throughput screen for small molecules that induce DNA re-replication in SW480 colon adenocarcinoma cells; SW480 DNA re-replication, Hoechst DNA content imaging, 48 h; Potency, µM (top dose mostly 46.1 µM), actives largely listed as activators; hit rate 1.8% among 340,000; AID 624297, 2012; further: nearly all actives have a fitted effect of over 55% in size
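DNA re-replication was detected as more nuclei of elevated Hoechst intensity after 48 hr exposure to compound (23 nL pinned per well of 250 cells).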
KCNH2 WT inh – qHTS for Inhibitors of KCHN2 3.1: Wildtype qHTS. Voltage-gated inwardly rectifying potassium channel KCNH2 (Homo sapiens), Q12809. U2OS, BacMam KCNH2, thallium flux FluxOr; hits give low values. activity change, % at 1.84 µM. hit rate 0.37% among 340,000. AID 720551, 2013;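 active means maximum activity change below -70%; inconclusive means maximum activity change between -70% and -50%; inactive means maximum activity change above -50%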
Target sequence (Q12809 whole entry, looked up): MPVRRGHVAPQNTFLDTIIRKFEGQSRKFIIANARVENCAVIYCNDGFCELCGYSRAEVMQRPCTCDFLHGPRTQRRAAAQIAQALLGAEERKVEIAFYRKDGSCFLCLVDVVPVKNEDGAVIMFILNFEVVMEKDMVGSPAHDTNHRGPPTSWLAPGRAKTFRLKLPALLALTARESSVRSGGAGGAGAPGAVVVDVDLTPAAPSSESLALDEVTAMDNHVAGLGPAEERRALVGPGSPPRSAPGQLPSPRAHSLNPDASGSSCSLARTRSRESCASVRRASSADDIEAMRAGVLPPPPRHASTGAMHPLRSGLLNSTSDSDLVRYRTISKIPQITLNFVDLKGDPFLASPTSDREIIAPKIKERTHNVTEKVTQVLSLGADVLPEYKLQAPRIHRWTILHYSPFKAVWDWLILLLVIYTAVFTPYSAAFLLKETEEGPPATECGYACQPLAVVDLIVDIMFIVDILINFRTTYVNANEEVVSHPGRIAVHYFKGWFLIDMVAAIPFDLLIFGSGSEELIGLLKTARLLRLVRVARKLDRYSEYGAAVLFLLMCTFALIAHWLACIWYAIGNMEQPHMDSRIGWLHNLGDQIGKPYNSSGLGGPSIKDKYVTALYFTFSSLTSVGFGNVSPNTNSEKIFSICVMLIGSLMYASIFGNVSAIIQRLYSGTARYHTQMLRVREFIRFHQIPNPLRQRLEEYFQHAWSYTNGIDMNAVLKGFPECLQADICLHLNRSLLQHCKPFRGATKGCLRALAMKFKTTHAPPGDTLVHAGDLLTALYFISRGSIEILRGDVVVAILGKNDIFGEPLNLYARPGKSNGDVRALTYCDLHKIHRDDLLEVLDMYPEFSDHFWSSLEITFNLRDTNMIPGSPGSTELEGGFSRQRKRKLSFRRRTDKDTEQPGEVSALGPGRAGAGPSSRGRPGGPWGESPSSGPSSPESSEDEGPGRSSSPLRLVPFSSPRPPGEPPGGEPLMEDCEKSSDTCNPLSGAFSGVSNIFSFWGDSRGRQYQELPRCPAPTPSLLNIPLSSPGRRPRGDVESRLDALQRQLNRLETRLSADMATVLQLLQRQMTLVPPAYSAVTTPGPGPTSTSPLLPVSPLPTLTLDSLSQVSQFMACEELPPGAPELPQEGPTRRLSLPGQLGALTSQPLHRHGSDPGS
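U2OS cells transduced with wild-type KCNH2 virus are loaded with FluxOr dye for 45 min, and thallium flux is measured in kinetic reads before and after stimulation buffer. Rate constants are normalized to DMSO controls.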
KB-V1 cytotox – qHTS assay for MDR1-selective chemotherapeutics: Primary screen using the drug-selected MDR subline cells KB-V1 | KB-V1 MDR cells viability, CellTiter-Glo, 72 h | Potency, µM (series often up to 46.1 µM), hits mostly cytotoxic | hit rate 3.4% among 400,000 | AID 1347076, 2019; further: nearly all actives have a fitted effect of over 60% in size
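qHTS viability screen in drug-selected KB-V1 MDR cells: 72 h compound treatment at 37 degrees C, ATP luminescence end point.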
MCF10A rerep – A quantitative high throughput screen for small molecules that induce DNA re-replication in MCF 10a normal breast cells. MCF 10A DNA re-replication, Hoechst nuclear intensity, 48 h. Potency, µM (titrated, usually from 46.1 µM), usual class: activators. hit rate 2.9% among 350,000. AID 624296, 2012; further: nearly all actives have a fitted effect of over 50% in size
KCNH2 3.1 block – qHTS for Inhibitors of KCHN2 3.1: Mutant qHTS. Potassium voltage-gated channel subfamily H member 2, brain isoform KCNH2 3.1 (human). U2OS KCNH2 3.1, thallium flux FluxOr; hits give low values. activity change, % (tested at about 1.8 µM). hit rate 0.95% among 340,000;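 active means maximum activity change below -70%; inconclusive means maximum activity change from -70% to -50%; inactive means maximum activity change above -50%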;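 further: thallium influx rate constant from kinetic fluorescence after stimulation buffer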
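Virally transduced U2OS (3.1 isoform, 4 h infection in dark at RT) → overnight 37 C → FluxOr + Red40 in HBSS/HEPES, 45 min → stimulation buffer, 2 min kinetic read → rate constant vs DMSO controls.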
KB-3-1 cytotox – qHTS assay for MDR1-selective chemotherapeutics: Primary screen using the parental adenocarcinoma cell KB-3-1 | KB-3-1 viability, CellTiter-Glo ATP luminescence, 72 h | hit rate 1.4% among 400,000 | Potency, µM (doses to about 46.1 µM), usual class: cytotoxic; further: nearly all actives have a fitted effect of over 60% in size
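Luminescent ATP read-out (CellTiter-Glo) measures survival of drug-naive KB-3-1 cells after 72 h compound exposure at 37 °C. Titration series was screened from lowest to highest concentration, with DMSO vehicle plates as background controls.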
Large screens that a line does not name were inactive; ! = not active in a repeat. Unless noted, the call rests on the fitted dose curve; in most records, active means well fitted curve in the direction sought with a large enough effect; inconclusive means small, poorly fitted or top-dose-only effect, or another doubt; inactive means no such curve, though single readings can be large; an effect the other way counts as inactive or inconclusive.

O=C(Nc1cc(F)cc(F)c1)Nc1nnc(-c2ccncc2)s1	none (no result: SW480 rerep, KCNH2 WT inh, MCF10A rerep, KCNH2 3.1 block)
CCOC(=O)c1oc2ccc(S(=O)(=O)N3CCOCC3)cc2c1C	none
COc1ccc(C(=O)n2nc(-c3ccco3)nc2NCc2cccs2)cc1	KB-V1 cytotox inconclusive (no result: SW480 rerep, KCNH2 WT inh, MCF10A rerep, KCNH2 3.1 block)
Cc1nc2ccccn2c(=O)c1CCN1CCC(C(=O)c2ccc(F)cc2)CC1	none
Cc1cc(C(=O)NCc2ccc(F)cc2)c2ccccc2n1	none
Cc1ccc(S(=O)(=O)/N=C(/Nc2ccc([N+](=O)[O-])cc2)c2ccccc2)cc1	KB-V1 cytotox inconclusive, MCF10A rerep inconclusive, KB-3-1 cytotox inconclusive
COC(=O)[C@@]12C[C@@H](CC(=O)NCCc3ccccc3OC)C(=O)N(Cc3ccco3)C1=CCC(C)(C)C2	KB-V1 cytotox 15µM (no result: SW480 rerep, KCNH2 WT inh, MCF10A rerep, KCNH2 3.1 block)
CC(C)C(=O)Nc1ccc(C(=O)c2ccccc2)cc1	KB-V1 cytotox 13µM
COc1ccccc1CNn1c(-c2cccc(C)c2)nc2ccccc2c1=O	KB-V1 cytotox 23µM
CCc1ccc(NC(=O)c2cc3ccccn3n2)cc1	KB-V1 cytotox inconclusive, KB-3-1 cytotox 15µM (no result: SW480 rerep, KCNH2 WT inh, MCF10A rerep, KCNH2 3.1 block)
CCn1nc(NC(=O)CC(C)C)c2cc3ccc(C)cc3nc21	SW480 rerep inconclusive, MCF10A rerep inconclusive
CCCn1nc(NC(C)=O)c2cc3cccc(C)c3nc21	SW480 rerep 18.4µM, MCF10A rerep 18.4µM
Nc1ccc(CSc2ccc(Cl)cc2)c(Cl)c1	SW480 rerep inconclusive, MCF10A rerep 21µM, KCNH2 3.1 block -102
CCc1sc(-c2cc3cccc(OC)c3oc2=O)nc1-c1cc(C)ccc1C	KB-V1 cytotox inconclusive (no result: SW480 rerep, KCNH2 WT inh, MCF10A rerep, KCNH2 3.1 block)
COc1cc(OC)cc(-c2cc3cc4c(cc3cn2)OCO4)c1	SW480 rerep 2.6µM, KB-V1 cytotox inconclusive, MCF10A rerep inconclusive, KB-3-1 cytotox inconclusive (no result: KCNH2 WT inh, KCNH2 3.1 block)
CCOc1ccccc1NC(=O)CSc1nnc(C2CC2)n1CC	none
COc1ccc(Oc2ccc(/C=C/C(=O)c3ccc(O)cc3)cc2[N+](=O)[O-])cc1	SW480 rerep 7.31µM, KB-V1 cytotox inconclusive, MCF10A rerep 2.91µM
Cc1cccc(-c2nnn3c2nc(NCCc2ccc(S(N)(=O)=O)cc2)c2ccccc23)c1	SW480 rerep 2.31µM, MCF10A rerep 5.17µM
CCOC(=O)c1c(NC(=S)NC)sc2c1CC(C)(C)SC2	MCF10A rerep inconclusive
COc1ccc(C(=O)N2CCn3c2nc2ccccc23)cc1	none
CCOc1ccccc1NC(=O)c1ccc2[nH]c(C)c(C)c2c1	SW480 rerep 23µM, MCF10A rerep inconclusive
Cc1ccccc1C(=O)c1cccn1CC(=O)NCCCN1CCCCC1	none
C[C@@H]1CCC(=O)N(CC[C@H](Sc2ccc(Br)cc2)c2ccccc2)CC1	KB-V1 cytotox inconclusive, KB-3-1 cytotox inconclusive
O=C(CN1CCN(CCC(=O)Nc2ccccc2F)CC1)Nc1ccc(F)cc1	KCNH2 WT inh inconclusive, KCNH2 3.1 block inconclusive
COC(=O)[C@@]12C[C@@H](CC(=O)NCC34CC5CC(CC(C5)C3)C4)C(=O)N(Cc3ccccc3)C1=CCC(C)(C)C2	KB-V1 cytotox 23µM, KB-3-1 cytotox inconclusive (no result: SW480 rerep, KCNH2 WT inh, MCF10A rerep, KCNH2 3.1 block)
O=C(N/N=C/c1cc(Cl)cc([N+](=O)[O-])c1O)NC12CC3CC(CC(C3)C1)C2	KB-V1 cytotox inconclusive, MCF10A rerep 18µM, KB-3-1 cytotox inconclusive
CSc1nc(-c2ccccc2)nc(NC(C)=O)c1C(C)=O	KB-V1 cytotox inconclusive
